# Results published in article PMC4336329 (PLoS ONE, 2015).
# Among all 310,000 compounds or so, about 14,000 (4.5%) showed an effect of 50% or more. The effect is printed as a negative number. The entries come from a sample that favours strong results as a whole.
# Biological target: human ether-à-go-go-related gene (hERG) potassium channel (human, UniProt Q12809)
# Experiment: primary screen, population patch clamp on CHO cells stably expressing hERG; higher = less effect of the substance
# 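Further: peak tail current of the secondary pulse compared with the same well before compound.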
# Chain of human ether-à-go-go-related gene (hERG) potassium channel (Q12809 whole entry, looked up): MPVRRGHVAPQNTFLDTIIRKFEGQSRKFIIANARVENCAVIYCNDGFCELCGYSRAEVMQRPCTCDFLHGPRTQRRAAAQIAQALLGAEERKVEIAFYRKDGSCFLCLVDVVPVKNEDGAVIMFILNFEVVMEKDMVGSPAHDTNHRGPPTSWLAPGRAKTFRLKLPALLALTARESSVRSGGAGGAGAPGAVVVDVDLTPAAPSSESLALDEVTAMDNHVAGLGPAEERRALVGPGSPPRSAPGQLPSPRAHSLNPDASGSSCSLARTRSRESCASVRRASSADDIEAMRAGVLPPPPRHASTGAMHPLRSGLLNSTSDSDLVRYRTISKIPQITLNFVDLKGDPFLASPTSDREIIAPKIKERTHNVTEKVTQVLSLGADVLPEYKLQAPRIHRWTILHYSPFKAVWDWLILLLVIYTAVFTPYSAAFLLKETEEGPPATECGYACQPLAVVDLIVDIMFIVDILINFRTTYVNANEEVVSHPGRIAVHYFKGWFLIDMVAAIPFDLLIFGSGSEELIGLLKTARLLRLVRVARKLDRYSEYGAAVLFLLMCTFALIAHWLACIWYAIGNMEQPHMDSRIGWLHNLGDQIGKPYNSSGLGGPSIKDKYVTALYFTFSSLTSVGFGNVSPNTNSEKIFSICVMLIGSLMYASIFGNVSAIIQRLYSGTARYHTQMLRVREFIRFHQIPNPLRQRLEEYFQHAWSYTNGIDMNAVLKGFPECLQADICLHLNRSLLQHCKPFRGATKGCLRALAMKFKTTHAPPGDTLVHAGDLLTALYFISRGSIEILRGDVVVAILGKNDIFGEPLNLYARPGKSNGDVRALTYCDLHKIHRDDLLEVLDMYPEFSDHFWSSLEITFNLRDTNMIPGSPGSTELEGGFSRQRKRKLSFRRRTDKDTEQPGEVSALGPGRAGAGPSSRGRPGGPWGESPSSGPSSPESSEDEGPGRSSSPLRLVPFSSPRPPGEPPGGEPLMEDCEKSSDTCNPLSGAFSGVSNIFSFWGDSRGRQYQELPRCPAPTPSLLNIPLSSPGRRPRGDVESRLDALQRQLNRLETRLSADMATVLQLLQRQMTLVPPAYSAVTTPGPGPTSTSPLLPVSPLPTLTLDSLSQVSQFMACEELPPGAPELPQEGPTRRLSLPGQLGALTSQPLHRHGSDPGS
row,SMILES,"hERG current change (%, negative = inhibition) at 10uM [%]"
1,COc1ccc(CNCCc2ccc(Cl)cc2)c(OC)c1OC.O=C(O)C(=O)O,-51.6
2,O=C(COC(=O)Cc1ccccc1)Nc1cc(S(=O)(=O)N2CCCCC2)ccc1Cl,-81.8
3,Cc1cc(C(=O)CCl)c(C)n1Cc1ccco1,3.06
4,Cc1c(Cc2ccccc2)c(=O)oc2cc(OCC(=O)NCC(O)c3ccccc3)ccc12 (stereo not shown),28.7
5,O=C(N/N=C/c1ccc[nH]1)c1ccccc1[N+](=O)[O-],19.9
6,O=C(Nc1ccc(N2CCOCC2)cc1)c1cccc(S(=O)(=O)N2CCCC2)c1,1.96
7,CSc1ccc(CN2CCN(C(=O)Cc3ccccc3)CC2)cc1,-12.1
8,CC(NC(=O)C1CCCN(S(=O)(=O)c2cccs2)C1)c1ccccc1 (stereo not shown),6.73
9,O=C(CSc1nnc(SCc2ccccc2)s1)N/N=C/c1ccc(Cl)cc1Cl,-5.88
10,COc1ccccc1NC(=O)N1CCN(c2ccc3nnc(-c4ccc(F)cc4)n3n2)CC1,-68.9
11,COc1ccc(CN(C(=O)CN2C(=O)c3ccccc3S2(=O)=O)C(C(=O)NCC2CCCO2)c2ccncc2)cc1 (stereo not shown),-10.3
12,COC(=O)c1cn(NC(=O)Cn2nc([N+](=O)[O-])c(Cl)c2C)c(=O)c2ccccc12,18.6
13,COc1ccc(CCNC(=O)c2cc(=O)n(C)c(=O)n2C)cc1OC,-0.242
14,CC(C)=CCCC1=CCC(/C=N/NC(N)=O)C(C)C1 (stereo not shown),9
15,O=C(Cn1cc2c(n1)CCCC2)NCCCN1CCN(c2ccccc2F)CC1,-31.1
16,CCn1cnc2cc(NCc3ccc(OC)cc3)ccc21,-39.4
17,CCCC(C)C(=O)Nc1nc(C)c(-c2csc(Nc3ccccc3OC)n2)s1 (stereo not shown),14.5
18,O=C(NCCCn1ccnc1)c1ccc(Br)c(S(=O)(=O)N2CCOCC2)c1,-7.41
19,O=C(Nc1cccc(O)c1)C1CCCN1C(=O)OCc1ccccc1 (stereo not shown),-7.35
20,Cc1cc(Cl)c(OCCOCCN2CCC(C)CC2)c(Br)c1.O=C(O)C(=O)O,-57.6
21,CC(C)CCn1c(=O)c2ccccc2n2c(CN(C)Cc3ccccc3)nnc12,-80.7
22,Cc1ncc(CN2CCN(C3CCCC3)C(CCO)C2)s1 (stereo not shown),27.6
23,O=c1c2cnn(-c3ccccc3)c2ncn1Cc1ccco1,-7.57
24,C/C(=N\NC(=O)c1cccc(S(=O)(=O)N2CCOCC2)c1)c1ccc(C#N)cc1,-52.6
25,COc1ccc(CC(O)CC2c3c(cc4c(c3OC)OCO4)CCN2C)cc1.Cl (stereo not shown),-78.9

row,SMILES,"hERG current change (%, negative = inhibition) at 10uM [%]"
1,COc1ccc(-c2n[nH]c3c2C(c2ccc(OC)c(OC)c2)N(c2ccccc2)C3=O)cc1 (stereo not shown),3.73
2,COc1ccccc1/C=C/CN1CCCC(CCC(=O)NCc2ccc(F)c(F)c2)C1 (stereo not shown),-70
3,O=c1[nH]nnc2c1sc1nc(N3CCOCC3)c3c(c12)CCCC3,-12.4
4,CSc1ccccc1NC(=O)c1cc(S(=O)(=O)N(C)C)ccc1N1CCCC1,-54.7
5,CCOc1ccc(NC(=O)CN2CCN(CC(=O)Nc3ccc(C(=O)OC)cc3)CC2)cc1,-66.2
6,Cc1nn(-c2ccccc2)cc1/C=N/O,0.476
7,O=C(NC1CCC(O)CC1)c1ccc(-c2ccc(Cl)cc2)o1 (stereo not shown),-21.8
8,CC(CCc1ccc(O)cc1)NCc1ccc(Br)cc1 (stereo not shown),-76.2
9,O=C(Cc1ccc(S(=O)(=O)N2CCOCC2)s1)N1CCN(c2cccc(C(F)(F)F)c2)CC1,-31.7
10,COc1ccc(S(=O)(=O)NCC2CCCN(Cc3cccc(C(C)=O)c3)C2)cc1 (stereo not shown),-43.9
11,COc1ccccc1Oc1ccc(N2CC(C(=O)OCC(=O)c3ccccc3)CC2=O)cc1 (stereo not shown),18
12,CS(=O)(=O)N1CCc2ccc(NC(=O)C3CCCO3)cc2C1 (stereo not shown),18.8
13,COc1ccc(N2CCN(C3CCCN(Cc4ccc(F)cc4Cl)C3)CC2)cc1 (stereo not shown),-35.2
14,CC(C)C[C@H]1CN=C(Nc2ccccc2)N1CC1CCCC1,-24
15,COCCN(CC1CCCN(C2Cc3ccccc3C2)C1)C(=O)CCC(N)=O (stereo not shown),-75.1
16,Cn1c(CN2CCCC2)nc2cc(NC(=O)COc3ccccc3)ccc21,-34.1
17,O=[N+]([O-])c1ccc(-c2c(-c3ccccc3)ncc3cc(F)ccc23)cc1,1.58
18,O=C(O)CCCCCNC(=O)CSc1nnc(-c2ccco2)n1-c1ccccc1,11.9
19,Cc1ccc(N2CCN(C(=O)c3nn(C)c4c3CS(=O)(=O)c3ccccc3-4)CC2)c(C)c1,-3
20,COc1ccc(NC(=O)C/C(C)=N/NC(=O)c2cccs2)c([N+](=O)[O-])c1,-54.4
21,S=C(NC1CC1)N1CCN(c2ccc(Cl)cc2)CC1,1.76
22,CCOc1ccc(C(=O)CCC(=O)N(CC)CC(=O)NCc2cccs2)cc1,-19.9
23,COc1ccc(S(=O)(=O)N(CC(=O)NCc2cccnc2)Cc2ccccc2)cc1,-76.5
24,Oc1ccc(Cl)cc1C1=NNC(c2cccs2)C1 (stereo not shown),9.76
25,CN(C)N1C(N)=C(C#N)C(c2cccnc2)C2=C1CCCC2=O (stereo not shown),-9.73

row,SMILES,"hERG current change (%, negative = inhibition) at 10uM [%]"
1,Cc1ccc(S(=O)(=O)N2CCC(C(N)=O)CC2)cc1C(=O)NC1CCCCC1,18.9
2,COc1ccc2c(c1)c(C(=O)N/N=C/c1cccc(Br)c1)c(C)n2C,-15.9
3,Cl.NCC(O)(c1ccc(Cl)cc1)c1ccc(Cl)cc1,-5.47
4,CCN1C(=S)N[C@@H](c2cccs2)C(C(=O)OC)=C1C,4.42
5,CCOC(=O)c1c(S(=O)(=O)N2c3ccccc3CC2C)c(C)n(C)c1C (stereo not shown),13.1
6,CCCCCCN1CCN(c2ccc(Cl)cc2)CC1,-66.9
7,CCOc1cc(/C=C2\NC(=S)N(C)C2=O)ccc1OCc1ccc(C(=O)O)cc1,14.6
8,Cn1nnnc1SCC(=O)Nc1ccccc1C(=O)NC1CC1,7.04
9,COc1ccc(Cn2cnc3c(N)c(C)c(C)cc32)cc1,5.13
10,CCOC(=O)CN(C(=O)CSc1nnc(-c2ccc(OC)c(OC)c2)o1)c1ccc(F)cc1,-49.6
11,CC[N+](CC)(CC#CCO)CC#Cc1ccccc1.[Br-],33.7
12,O=C(Cn1c(NCCO)nc2ccccc21)NCC(F)(F)F,10.4
13,COc1ccc(S(=O)(=O)Nc2cccc(-n3cnnn3)c2)cc1,1.11
14,COc1cccc(C2(c3cccc(OC)c3)CC2C(=O)Nc2ccccc2Cl)c1 (stereo not shown),14
15,CCOc1cccc2sc(N(CCN(CC)CC)C(=O)c3cccc(N4C(=O)CCC4=O)c3)nc12.Cl,-68.4
16,CCN1CCC(NC(=O)Nc2cc(Cl)ccc2OC)CC1,-2.83
17,CN(CCO)c1nc(N)c2c(N)nc3c(c2c1C#N)CC(=O)N3Cc1cccs1,-29.6
18,CN(C)C(=O)Cn1cnc2c(cnn2-c2ccc(F)cc2)c1=O,-2.06
19,Nc1ccc(S(=O)(=O)Nc2nc(-c3ccccc3)cc(-c3ccccc3)n2)cc1,21.6
20,CCCCCCCN1CCC(=O)N([C@H](CO)Cc2ccccc2)CC1,-78.8
21,CCOC(=O)c1nnn2c1nc(N1CCN(C)CC1)c1ccccc12,-4.25
22,CN(Cc1ccc(Cl)cc1)C(=O)c1cc(S(=O)(=O)N2CCOCC2)ccc1N1CCCC1,-72.8
23,COc1ccc(NC(=S)N2CCC(C(=O)c3ccc(C)cc3)CC2)cc1,-21.9
24,CCN(CC)CCCNc1nc(-n2nc(C)cc2C)nc2sc3c(c12)CC(C)(C)OC3,-23
25,CCc1ccc(NC(=O)C2CCCCC2C(=O)O)cc1 (stereo not shown),11.8

row,SMILES,"hERG current change (%, negative = inhibition) at 10uM [%]"
1,CCOC(=O)C1CCN(CC(=O)c2c(C)[nH]c3ccccc23)CC1,-39.7
2,O=C(CCN=C1NS(=O)(=O)c2ccccc21)OCC(=O)c1ccc(F)c(F)c1,11
3,Cc1cc(NC(=O)C(=O)NCCN2CCN(C(=O)c3cccs3)CC2)ccc1Br,-63.7
4,O=C(CSc1n[nH]c(-c2ccco2)n1)Nc1sc2c(c1C(=O)Nc1ccccc1)CCCC2,-41
5,Cc1cccc(-c2nc(CN3CCN(Cc4cccc(F)c4)CC3)c(C)o2)c1,-47
6,CC(Oc1ccccc1Cl)C(=O)Nc1ccc(S(=O)(=O)Nc2nccs2)cc1 (stereo not shown),-0.857
7,CC1Cc2ccccc2N1C(=O)Cn1cnc2ccccc2c1=O (stereo not shown),21.8
8,OCCOCCn1c(CCNc2nc(-c3ccc(Cl)cc3)cs2)nc2cc(Cl)c(Cl)cc21,3.83
9,COc1cc(/C=N/n2nnnc2N)cc(OC)c1OC,-0.774
10,COc1ccc(CCNC(=O)c2cc(S(=O)(=O)N(C)c3ccccc3)ccc2Cl)cc1,-16.6
11,COc1ccc(N2CCN(S(=O)(=O)/C=C/c3ccccc3)CC2)cc1,1.54
12,O=C(Cn1cnnn1)Nc1cccc(S(=O)(=O)N2CCCCC2)c1,18.2
13,C=CCn1c(O)c(C(CC)=NCc2cc(OC)cc(OC)c2)c(=O)[nH]c1=O,-59
14,O=C(CCC(=O)N1CCOc2ccccc21)NCCc1ccccc1,-6
15,Cc1c(/C=N/NC(N)=O)c2ccccn2c1C(=O)c1ccncc1.Cl,-54.9
16,CCCNC(=O)C/C(C)=N/NC(=O)COc1ccc(C)cc1Br,-20.9
17,N#Cc1ccsc1NC(=O)CN1CCN(c2ccccc2)CC1,1.63
18,Cn1c(-c2sc3cc(C(F)(F)F)cnc3c2-c2ccccc2)n[nH]c1=S,20.1
19,CCOC(=O)N1CCN(c2ccc(C(C)=O)cc2F)CC1,5.68
20,O=C(CN(Cc1ccc(Br)cc1)S(=O)(=O)c1ccccc1)NCc1ccccn1,-42
21,COc1ccc(C(=O)Nc2ccccc2N2CCOCC2)cc1S(=O)(=O)N1CCCC1,-24.5
22,O=C(/C(=C(/[O-])c1ccccc1)[n+]1ccccc1)c1ccc([N+](=O)[O-])cc1,6.47
